# Bioassay records deposited in PubChem by National Center for Advancing Translational Sciences (NCATS).
# 4-MU autofl – qHTS Assay for Spectroscopic Profiling in 4-MU Spectral Region; compound autofluorescence, 340/450 nm, 4-MU equivalents; active compounds read high; max dye-equivalent concentration, M; 59,000 compounds, 11% hits; AID 589, 2007; in the data active = max dye-equivalent concentration above about 10 nM; inconclusive = mostly about 1.1 nM to 9.6 nM
#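 Intrinsic fluorescence at 340/450 nm (ex/em) was read after 15 min at room temperature in pH 8.0, 100 mM Tris. Each compound concentration expressed as 4-MU-equivalent concentration from a six-point 4-MU standard series on each plate.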
# HADH2 inhib – qHTS Assay for Inhibitors of HADH2 (Hydroxyacyl-Coenzyme A Dehydrogenase, Type II); Potency, µM (titrated, usually from 57.1 µM), without a hit: at the highest dose activity change, negative = inhibition, usual class: inhibitors; 3-hydroxyacyl-CoA dehydrogenase type-2 (Homo sapiens), Q99714; AID 886, 2007; 73,000 compounds, 3.4% hits; recombinant HADH2, NADH fluorescence, beta-hydroxybutyryl-CoA; note: potency is the fitted concentration of half-maximal effect; % is set by controls: 0 for no effect and ±100 for the full control effect; nearly all actives have a fitted effect of over 60% in size
# Target sequence (Q99714 whole entry, looked up, one chain of several): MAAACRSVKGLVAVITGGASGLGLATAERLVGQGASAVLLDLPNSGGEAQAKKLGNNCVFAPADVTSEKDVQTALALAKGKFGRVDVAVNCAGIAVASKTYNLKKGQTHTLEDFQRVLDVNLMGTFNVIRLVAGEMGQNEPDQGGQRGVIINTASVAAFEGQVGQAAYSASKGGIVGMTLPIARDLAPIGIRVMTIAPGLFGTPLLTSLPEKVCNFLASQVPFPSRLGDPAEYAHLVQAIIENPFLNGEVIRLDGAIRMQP
#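 20 nM HADH2 + cpd, 15 min RT; add 1 mM NAD+/90 uM beta-hydroxybutyryl-CoA; kinetic fluorescence 360/450 nm, 4 min. Tris-HCl pH 9.0, 0.01% Tween-20.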
# A350 autofl – qHTS Assay for Spectroscopic Profiling in A350 Spectral Region; Compound autofluorescence, 340/450 nm, Alexa 350 dye-equivalents; active compounds read high; max dye-equivalent concentration, M; 59,000 compounds, 11% hits; in the data active = max dye-equivalent concentration above about 10 nM; inconclusive = mostly about 1.1 nM to 9.6 nM
# CRE Fsk mod – Cell signaling CRE-BLA (Fsk stim); CHO CRE-bla reporter (cAMP response element driving beta-lactamase), forskolin EC10, beta-lactamase ratio; 71,000 compounds, 2.5% hits; AID 662, 2007; Potency, µM (highest dose often 38.2 µM), for inactives: at the top dose activity change, negative = inhibition, most hits filed as activators; active = well fitted activation curve with a large enough effect in the signal ratio, with a control signal flat, not every such curve was filed as active; inconclusive = small, poorly fitted or top-dose-only effect, or effect the other way, or a change in a side signal; the % refers to the signal ratio; note: potency is the fitted concentration of half-maximal effect; % of control where 0% means no effect
#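 The 460nm/530nm emission ratio after CCF4 loading defined %Activity, from which AC50 values were obtained. CRE-bla CHO cells received compound dilution series together with an EC10 level of NKH 477 for 3 hours at 37 degrees Celsius.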
# AID923 – qHTS Assay for Allosteric/Competitive Inhibitors of Caspase-1: Spectroscopic Profiling in AFC Spectral Region | compound fluorescence, AFC spectral region (405/520 nm) | Potency, µM (series often up to 57.5 µM), for the others: top-dose fluorescence increase, usual class: activators | 75,000 compounds, 1.1% hits; note: potency is the fitted concentration of half-maximal effect; 0% is about no effect
#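 Compound autofluorescence profiled at 405 nm ex/520 nm em during kinetic caspase 1 run (50 nM enzyme, 5 uM Ac-WEHD-AFC, HEPES pH 7.5, 10 mM DTT). Titration up to 57 uM; baseline from regression intercept, normalized to AFC standard curve.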
# HSD17B inhib – qHTS Assay for Inhibitors of HSD17B4, hydroxysteroid (17-beta) dehydrogenase 4; 3-hydroxyacyl-CoA dehydrogenase type-2 (Homo sapiens), Q99714; recombinant HSD17B10, NADH fluorescence kinetic; Potency, µM (titrated, usually from 57.1 µM), for the others: at the top dose activity change, negative = inhibition, most hits filed as inhibitors; 75,000 compounds, 7.6% hits; AID 893, 2007;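 note: the protocol describes HADH2 (HSD17B10) and not the HSD17B4 of the title; potency is the fitted concentration of half-maximal effect; % is set by controls: 0 for no effect and ±100 for the full control effect; nearly all actives have a fitted effect of over 70% in size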
#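 His-tagged E. coli-expressed HADH2 at 20 nM in 100 mM Tris-HCl pH 9.0 with 0.01 % Tween-20, preincubated 15 min with compound at room temperature. Reaction with 1 mM NAD+ and 90 uM beta-hydroxybutyryl coenzyme A; NADH fluorescence (360/450 nm) read kinetically over 4 min, last minus first point.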
# An asterisk follows results filed as active; i = inactive; ? = inconclusive; . = not tested or not shown; ! = repeats disagree; [ ] = another dose, or the depositor's remark. In the library only some 14% were active in any assay of this set; here they are far more common. Unless noted, calls come from the whole dose curve; as a rule, active = well fitted curve in the direction sought with a large enough effect; inconclusive = small, poorly fitted or top-dose-only effect, or another doubt; inactive = no such curve, though single readings can be large; an effect the other way counts as inactive or inconclusive.
SMILES,4-MU autofl,HADH2 inhib,A350 autofl,CRE Fsk mod,AID923,HSD17B inhib
Cc1cc(=O)n(CC(C)O)c(O)c1C#N (stereo unspecified),i,-18%,i,0%,3%,-20%
Cc1cccc(NS(=O)(=O)c2ccc(Oc3ccccc3)cc2)n1,i,-11%,i,2%,0%,32µM*
C/C=C/Cn1c(SCc2ccc(Cl)cc2)nc2c1c(=O)[nH]c(=O)n2C,i,?,i,2µM*,0%,-25%
CCOc1ccc(C2CC(=O)NC3=C2C(=O)CCC3)cc1 (stereo unspecified),i,-5%,i,7%,-1%,1%
O=C(NC[C@H]1CCCCN1)c1cc(OCC(F)(F)F)ccc1OCC(F)(F)F,?,-2%,?,-14%,-1%,-4%
Cc1nc2ccccc2c(=O)n1NCc1cc(Br)cs1,1.1e-08M*,-3%,1.2e-08M*,-24%,-2%,?
O=C1C=CC2(OCCCO2)C(Br)=C1,.,-1%[11.4 µM],.,.,1%[11.5 µM],8%[11.4 µM]
CCOC(=O)Nc1c(C(=O)OC)[nH]c2cccc(OC)c12,1.5e-08M*,-24%,?,19%,0%,32µM*
C=CCn1cnc2c(NCc3ccccc3)ncnc21,i,4%,i,?,0%,2%
Cc1cc(N2CCCCC2)n2nc(C)c(-c3ccccc3)c2n1,6.1e-08M*,?,1.3e-08M*,16µM*,6%,?
COc1cc(C(=O)Nc2nnc(C)s2)cc(OC)c1OC,.,-10%,.,?,2%,-4%
Cc1csc(Sc2nc3c(c(=O)[nH]c(=O)n3C)n2Cc2ccccc2Cl)n1,i,-5%,i,10%,0%,10%
CC(=O)NCCNc1cc(-c2ccccc2C)ncn1,1e-08M*,-2%,1.3e-08M*,-1%,-1%,0%
CC(C)(C)OC(=O)N1CC=C2C(C#N)=C(N)C(C#N)(C#N)C(c3cccs3)C2C1 (stereo unspecified),6.2e-08M*,0%,9e-08M*,-19%,18%,?
Cc1noc(NS(=O)(=O)c2ccc(N/C=C/C(=O)c3ccc4c(c3)OCO4)cc2)c1C,2.5e-08M*,-22%,2.7e-08M*,?,13%,-18%
Cc1ccccc1N1CCN(c2ncnc3c2cnn3Cc2ccc(Cl)cc2)CC1,i,-29%,i,3%,-5%,20µM*
O=C(O)c1ccc2c(c1C(=O)O)C(=O)OC2(c1ccc(O)cc1)c1ccc(O)cc1,i,-1%[11.4 µM],i,15%[7.6 µM],-2%[11.5 µM],4%[11.4 µM]
COc1cc2cc(CN(CCCO)S(=O)(=O)c3ccccc3Cl)c(=O)[nH]c2cc1OC,2.2e-07M*,34%,2.3e-07M*,15%,5%,?
CC(=Nc1cccc(O)c1)c1sc2ccccc2c1O,?,.,1.1e-08M*,.,.,.
Cc1cc(N2CCCCC2)nc(SCC(=O)c2ccccc2)n1,i,3%,i,14%,2%,-2%
COC(=O)Cc1c(C)c2c(OCc3nn[nH]n3)cc(C)cc2oc1=O,7.6e-08M*,32µM*,9.7e-08M*,0%,1%,25µM*
CCn1c(SCC(=O)O)nnc1C1CCCCC1,i,16%,?,1%,2%,10%
Cc1ccc(S(=O)(=O)N(CC(=O)O)Cc2cccc(C)c2)cc1,.,13%,.,.,4%,7%
CCc1nc(Nc2ccncc2)c2oc3ccccc3c2n1,?,?,?,?,-1%,25µM*
CC(=O)N=C(N)Sc1nc2ccccc2[nH]1,i,.,i,.,.,.
O=C1[C@H]2CCn3c(=O)n(-c4ccccc4)c(=O)n3[C@H]2[C@H](O)[C@H]2O[C@@H]12,.,-8%[11.4 µM],.,.,-1%[11.5 µM],5%[11.4 µM]
